In the library only some 19% were active in any assay of this set; here they are far more common.
HT1080 IDH1KD tx: HT-1080 IDH1 knockdown cell toxicity (counter line). Potency, µM (highest dose often 46.1 µM), inactives show top-dose activity, negative = toxicity, usual class: cytotoxic. HT-1080 IDH1 knockdown viability, ATP luminescence, 48 h. hit rate 2% among 360,000. AID 686971;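 further: potency means the concentration at half of the fitted maximal effect; 0% = DMSO wells and -100% = cell-free medium wells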
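CellTiter-Glo luminescence after 48 h compound exposure at 37 degrees C of IDH1-knockdown HT-1080 cells in 5% FBS RPMI. %Activity scaled between DMSO wells and cell-free media wells, with curves fitted and assigned curve classes.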
TDP1 cell noCPT: qHTS for Inhibitors of human tyrosyl-DNA phosphodiesterase 1 (TDP1): qHTS in cells in absence of CPT. Potency, µM (highest dose often 46.2 µM), inactives show top-dose activity change, negative = growth inhibition, most hits filed as inhibitors. hit rate 15% among 420,000. DT40 Tdp1-/- hTDP1 cells, no CPT, ATP luminescence, 48 h; further: potency means the concentration at half of the fitted maximal effect; nearly all actives have a fitted effect of over 55% in size
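Readout: luminescence from CellTiter-Glo after 30 min in the dark at RT. Cells: DT40 Tdp1-/- with stable hTDP1, 400/well. Exposure: compounds alone, ≥48 hr, 37 °C.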
TDP1 cell CPT: growth inhibition of DT40 Tdp1-/-;hTDP1 cells with camptothecin (screen for TDP1 inhibitors) | chicken DT40 Tdp1-/-;hTDP1 cells + 20 nM CPT, ATP luminescence, 48 h | Potency, µM (doses to about 46.2 µM), without a hit: top-dose activity change, negative = growth inhibition, most hits filed as inhibitors | hit rate 12% among 420,000; further: potency means the concentration at half of the fitted maximal effect; nearly all actives have a fitted effect of over 55% in size
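Chicken DT40 Tdp1-/- cells complemented with human TDP1, 400 cells/well, exposed to compounds plus 20 nM camptothecin for at least 48 h at 37 C; viability read as ATP content by CellTiter-Glo luminescence.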
HT1080-NT tox: kills 2HG-producing HT-1080-NT fibrosarcoma cells; HT-1080-NT fibrosarcoma viability, CellTiter-Glo ATP luminescence, 48 h; hit rate 1.6% among 360,000; Potency, µM (doses to about 46.1 µM), inactives show at the top dose activity, negative = less viability, most hits filed as cytotoxic;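 further: NT is the 2HG producing partner of a matched IDH1 knockdown line; potency means the concentration at half of the fitted maximal effect; 0% = DMSO-treated cells and -100% = media-only wells without cells; nearly all actives have a fitted effect of over 55% in size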
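HT-1080-NT fibrosarcoma cells (2HG-overproducing), 750 cells/well in RPMI with 5% FBS, dosed after 2 h and incubated 48 h at 37C. CellTiter-Glo luminescence normalized to DMSO and no-cell wells; concentration-response curves fitted and classed.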
IL-1B inflam inh: inflammasome signaling inhibition, IL-1 beta readout; THP-1 LPS/ATP IL-1B secretion, AlphaLISA, 16 h; hits give low values; activity change, % at 57.5 µM; hit rate 4.7% among 360,000; AID 743279; in the data active means activity change below about -50%; inconclusive means mostly about -30% to -49%
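Secreted IL-1B measured by AlphaLISA bead assay after 16 h compound exposure of THP-1 cells; compounds (final up to 57.5 uM) added 1 h before LPS (250 ng/mL) and ATP (1.25 mM) stimulation; lower signal means less secretion.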
Starred values were filed as active, the others as inactive; ? = inconclusive; · = not tested or not shown; [ ] = remark or other dose. Unless noted, the call rests on the fitted dose curve; in most records, active means well fitted curve in the direction sought with a large enough effect; inconclusive means small, poorly fitted or top-dose-only effect, or another doubt; inactive means no such curve, though single readings can be large; an effect the other way counts as inactive or inconclusive. Unless noted, on the % scale 0 is the no-effect control and ±100 the full control effect.

SMILES | HT1080 IDH1KD tx | TDP1 cell noCPT | TDP1 cell CPT | HT1080-NT tox | IL-1B inflam inh
Cc1ccc(S(=O)(=O)N2CCOCC2)cc1NC(=O)c1cc(-c2ccccn2)nc2ccccc12 | ? | -27.0% | ? | ? | -51.2*
COc1ccc(C(=O)OCC(=O)NC23CC4CC(CC(C4)C2)C3)c(O)c1 | -13.7% | ? | 23.1µM* | 0.3% | 13.1
COc1ccc2oc(CS(=O)c3ccccc3)c(C(=O)O)c2c1 (configuration not stated) | 1.1% | -1.6% | -2.2% | 0.1% | -6.9
COc1cc(OC)cc(C(=O)Nc2ccc(-c3nc4cc(C(C)C)ccc4o3)cc2)c1 | · | 20.6µM* | 20.6µM* | · | ·
Cc1c(O)ccc2c3c(c(=O)oc12)CCC(C)C3 (configuration not stated) | -13.8% | 11.6µM* | 23.1µM* | -20.3% | 6.8
CCOC(=O)c1cc(-c2ccc(OC)cc2F)nc2c1c(C)nn2CCC#N | -0.7% | ? | ? | 7.5% | -50.0*
CCOCCCNC(=O)/C(C#N)=C/c1ccc(Cl)c([N+](=O)[O-])c1 | 32.6µM* | 7.31µM* | 2.59µM* | 23.1µM* | -28.6
CCOC(=O)c1cc(-c2ccco2)nc2c1c(C)nn2CCC#N | 7.7% | ? | ? | 1.5% | -28.9
CC1=C(C(=O)N(C(C)C)C(C)C)CC(CC(=O)NC2CC2)C(=O)N1CCC1=CCCCC1 (configuration not stated) | 7.2% | ? | 16.4µM* | 24.0% | 42.5
CC(=O)c1cc2ccc(O)cc2oc1=O | 8.5% | 5.7% | -1.9% | 1.6% | -8.8
CC1=C(C(=O)N(C)C)CC(CC(=O)NC2CC2)C(=O)N1CCC1=CCCCC1 (configuration not stated) | 0.1% | -18.2% | -12.4% | 3.6% | 10.6
CCOC(=O)N1CCc2c(sc3c2c(=O)n(-c2ccc(CC)cc2)c(=O)n3CC(=O)c2ccc(F)cc2)C1 | · | ? | 13µM* | · | ·
COc1ccccc1NC(=O)c1cc2c(=O)n(Cc3cccs3)ccc2nc1C | · | 23.1µM* | ? | · | ·
CCOc1cc(/C=C/c2nc3ccccc3c(=O)[nH]2)ccc1O | -8.6% | ? | ? | -0.5% | -3.3
Cc1nc(-n2nc(C)c(Cc3ccccc3Cl)c2C)sc1C(=O)Nc1ccccc1F | · | -20.1% | -12.8% | · | ·
CN(CC(=O)Nc1ccc(Cl)cc1)CC(=O)N1CCc2ccccc21 | 0.1% | -3.2% | ? | 5.4% | -9.1
COc1cc(C(=O)NNC(=O)CSc2nnc3ccccn23)cc(OC)c1OC | -1.6% | 19.6% | 9.7% | 4.2%[9.24 µM] | -12.2
Cc1ccc(N(C)S(=O)(=O)c2ccc3c(c2)NC(=O)C(C)S3)cc1 (configuration not stated) | -25.0% | -13.7% | -22.9% | ? | 26.9
CC(=O)NC(c1cccc([N+](=O)[O-])c1)c1ccc2cccnc2c1O (configuration not stated) | ? | 1.03µM* | 2.59µM* | ? | 189.2
CSc1ncccc1C(=O)N1CCCC(C(=O)c2ccc3ccccc3c2)C1 (configuration not stated) | 15.4% | 20.6µM* | ? | 10.2% | -56.2*
Cc1ccc(C(C)C)c(OCc2nc(-c3nonc3N)no2)c1 | -27.7% | 7.31µM* | 16.4µM* | -6.8% | ?
Nc1ccccc1C(=O)N1CCc2ccccc21 | 4.0% | 8.1% | 3.9% | 2.7% | 18.5
Cc1cc(C)nc(N/N=C/c2cc(Br)ccc2O)n1 | ? | 3.66µM* | 5.17µM* | -3.8% | 125.8
CSc1ncccc1C(=O)NCC1Cc2cc(-c3cnccn3)ccc2O1 (configuration not stated) | · | -28.1% | -15.7%[9.04 µM] | · | ·
COc1cccc(C(=O)N(Cc2cc3cc(C)ccc3[nH]c2=O)CC2CCCO2)c1 (configuration not stated) | -6.8% | -23.0% | ? | -5.9% | ?
SMILES | HT1080 IDH1KD tx | TDP1 cell noCPT | TDP1 cell CPT | HT1080-NT tox | IL-1B inflam inh
Cc1ccc(C(=O)c2cnc3ccccc3c2-c2ccccc2)cc1 | -17.6% | 23.1µM* | ? | -10.8% | -9.9
O=C(NCCc1ccc(Cl)cc1)c1cccn1-c1nnc(N2CCCC2)s1 | · | ? | 23.1µM* | · | ·
O=C(CC(=O)Nc1ccccn1)Nc1ccccn1 | 0.4% | 6.1% | 0.5% | -4.2% | 23.6
NS(=O)(=O)c1cc([N+](=O)[O-])ccc1NCc1cccnc1 | 4.8% | 21.0% | 6.2% | 0.3% | 4.6
CCc1ccccc1NC(=S)N(CCCN(C)C)Cc1cc2cc3c(cc2[nH]c1=O)OCO3 | 0.0% | ? | 0.4% | -3.1% | -21.0
O=S(=O)(c1ccc(Oc2ccc(Br)cc2)cc1)N1CCOCC1 | -7.4%[9.24 µM] | 23.1µM* | 16.4µM* | -17.6% | -13.7
Cc1cccc(S(=O)(=O)N2CN(Cc3ccco3)c3nc4ccccc4nc32)c1 | -16.7% | ? | 18.4µM* | -11.0% | -13.2
S=C(NC1CCCCCC1)NC1CCCC1 | 0.6% | ? | ? | 5.7% | 0.0
Cc1nn(C)cc1C(=O)/C=C/c1ccc([N+](=O)[O-])cc1 | ? | 18.4µM* | ? | 23.1µM* | -99.0*
Cc1[nH]c2ccccc2c1/C=C/c1nc2ccccc2c(=O)n1-c1ccc([N+](=O)[O-])cc1 | 1.9% | 2.06µM* | ? | -6.4% | 0.0
CC1CCc2onc(C(=O)NCc3ccco3)c2C1 (configuration not stated) | 13µM* | ? | ? | 18.4µM* | 3.0
Cc1ccc2c3c1C1(C(=O)N3C(C)(C)CC2C)C(C#N)=C(N)Oc2cc(O)ccc21 (configuration not stated) | ? | 0.3% | -23.2% | ? | ?
CCOc1ccc(NC(=S)NCc2ccco2)cc1 | 10.7% | -1.7% | 3.3% | 7.2% | -3.1
Cc1c(CCOC(=O)C23CC4CC(CC(C4)C2)C3)sc[n+]1CC#N | ? | 5.17µM* | 3.26µM* | ? | -102.1*
O=C(Cn1cnc([N+](=O)[O-])c1)Nc1ccccc1C(F)(F)F | 2.2% | ? | -3.8% | 2.7% | 42.3
CC[n+]1c(C)sc2c3ccsc3ccc21 | 8.8% | 16.4µM* | 23.1µM* | 6.4% | 50.9
CCOc1ccc(N(CC(=O)NCc2ccccc2C)S(C)(=O)=O)cc1 | -8.6% | -6.2% | -13.1% | 0.5% | -19.9
